We go through 26 compounds from PubChem BioAssay (EPA / NIEHS).

The nature of test [1]: TOX21_p53_BLA_p2_viability: Viability Assessment in the Tox21 HCT-116 p53 Agonism Beta-lactamase Assay, Phase 2 (AID 2283591).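 Note: actives lower the ATP signal meaning cytotoxicity.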 Put shortly: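 HCT-116 p53-bla cells (4000/well) rested 5 h at 37C, then received compounds in DMSO (217-fold dilution) for 16 h at 37C, 5% CO2. After the CCF4 read, CellTiter-Glo was added; ATP luminescence was read after 30 min at room temperature.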

Test [2] addresses Cellular tumor antigen p53 (Homo sapiens) (UniProt P04637). The test is described as follows: TOX21_p53_BLA_p2_ratio: Tox21 HCT-116 p53 Agonism Beta-lactamase Assay, Ratio, Phase 2 (AID 2283592). In outline:
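Readout: blue/green (460/530 nm) FRET emission ratio after 2 h CCF4-AM loading at room temperature, excitation 405 nm. HCT116 p53 bla cells, 16 h compound exposure at 37C, 5% CO2; agonist direction fitted against DMSO baseline.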

Test [3] is described as follows: TOX21_p53_BLA_p3_viability: Viability Assessment in the Tox21 HCT-116 p53 Agonism Beta-lactamase Assay, Phase 3 (AID 2283593).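 Note: cells exposed to compound for 16 h before reading.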 In outline: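 HCT-116 cells (4000/well) rested 5 h at 37C, then got DMSO compounds by pin tool (217-fold dilution) for 16 h at 37C, 5% CO2. After the bla read, CellTiter-Glo was added and luminescence read at 30 min, room temperature.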
Test [4] is described as follows: TOX21_p53_BLA_p4_viability: Viability Assessment in the Tox21 HCT-116 p53 Agonism Beta-lactamase Assay, Phase 4 (AID 2283597).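 Note: hits lower the luminescence signal meaning cytotoxicity.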 Put shortly:
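ATP content by CellTiter-Glo luminescence, 30 min RT, read after the beta-lactamase ratio step. Cells: HCT116, 4000/well, compound added after 5 h, exposure 16 h at 37C. Signal loss = reduced viability.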

Test [5] addresses Cellular tumor antigen p53 (Homo sapiens) (UniProt P04637). Briefly: TOX21_p53_BLA_p5_ratio: Tox21 HCT-116 p53 Agonism Beta-lactamase Assay, Ratio, Phase 5 (AID 2283599). In outline: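 HCT-116 cells carrying a p53-inducible beta-lactamase reporter were seeded at 4000 cells/well and dosed after 5 h with compound in DMSO (217-fold dilution). After 16 h at 37C, CCF4-AM substrate was added for 2 h, and the 460/530 nm emission ratio was scored as gain-of-signal versus DMSO.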

Test [6] is described as follows: TOX21_p53_BLA_p5_viability: Viability Assessment in the Tox21 HCT-116 p53 Agonism Beta-lactamase Assay, Phase 5 (AID 2283600). Put shortly: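 ATP luminescence (CellTiter-Glo, 30 min, RT) served as the viability read-out, with loss of signal indicating cytotoxicity. Compounds in DMSO were pinned at a 217-fold dilution onto 4000 cells/well and incubated 16 h, 37C.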

Test [7] deals with Cellular tumor antigen p53 (Homo sapiens) (UniProt P04637). The test is described as follows: TOX21_p53_BLA_p4_ratio: Tox21 HCT-116 p53 Agonism Beta-lactamase Assay, Ratio, Phase 4 (AID 2283601). Put shortly: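 HCT116 cells carrying an inducible beta-lactamase reporter were plated at 4000 cells/well, rested 5 h, then exposed to compounds in DMSO (217-fold dilution) for 16 h at 37C. CCF4-AM substrate was loaded 2 h at room temperature; 460/530 nm emission ratio scored gain-of-signal versus DMSO.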
Chain of Cellular tumor antigen p53 (Homo sapiens) (P04637 whole entry, looked up): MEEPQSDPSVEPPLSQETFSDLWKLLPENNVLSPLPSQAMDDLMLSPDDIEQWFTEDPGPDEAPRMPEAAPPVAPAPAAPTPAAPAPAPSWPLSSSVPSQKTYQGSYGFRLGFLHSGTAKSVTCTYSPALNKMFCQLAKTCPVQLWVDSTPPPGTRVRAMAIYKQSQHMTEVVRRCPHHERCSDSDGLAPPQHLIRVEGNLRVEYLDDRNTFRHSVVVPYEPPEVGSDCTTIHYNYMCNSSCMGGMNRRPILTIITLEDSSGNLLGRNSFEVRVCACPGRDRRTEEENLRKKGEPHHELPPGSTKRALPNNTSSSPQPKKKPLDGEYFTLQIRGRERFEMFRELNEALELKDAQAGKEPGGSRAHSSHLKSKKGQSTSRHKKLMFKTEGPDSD

Test [8] can be described thus: TOX21_PR_BLA_Followup_Agonist_viability: Viability Assessment in the Tox21 HEK293 Progesterone Receptor (PR) Agonism Beta-lactamase Follow-Up Assay (AID 2283935).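 Note: signal loss means lower viability so actives are cytotoxic.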 In outline:
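Run multiplexed with the beta-lactamase FRET read, this endpoint measures ATP by CellTiter-Glo luminescence (30 min, room temperature). PR-UAS-bla HEK293T cells received compound 6 hr after plating and were then incubated 16 hr at 37C in 2% stripped serum.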

Test [9] is described as follows: TOX21_PR_BLA_Followup_Antagonist_viability: Viability Assessment in the Tox21 HEK293 Progesterone Receptor (PR) Antagonism Beta-lactamase Follow-Up Assay (AID 2283936).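 Note: cells exposed to compound with R5020 agonist for 16 h; hits lower the luminescence signal meaning cytotoxicity.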 In outline: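 PR-UAS-bla HEK293T cells in medium with 2% charcoal-stripped FBS were treated with compounds plus R5020 for 16 hr at 37C. After the beta-lactamase read, CellTiter-Glo was added to the same wells and luminescence read after 30 min at room temperature.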

A short description of test [10]: TOX21_PR_LUC_Followup_Agonist_viability: Viability Assessment in the Tox21 HEK293 Progesterone Receptor (PR) Agonism Luciferase Follow-Up Assay (AID 2283941).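 Note: loss of signal means cytotoxicity so actives lower viability.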 Put shortly:
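Cytotoxicity counter-readout in the PR-A luciferase reporter line HEK293, with 16 h compound exposure at 37C after cells were cultured in charcoal-stripped serum. Cellular ATP quantified by CellTiter-Glo luminescence.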

Records with an inconclusive call do not appear. The source made the active and inactive calls. Rule for the calls: active = hit-call score of the fitted dose curve at least 0.9, where 1 is the maximum; inconclusive = response in the unintended direction; inactive = score below 0.9.

Regarding `CCCCCCCCCCC(=O)O`, the outcome in test [1], in [2], in test [3], in test [4], in [5] and in [6] was inactive.
For the compound `CCOc1ccc(N=C(C)Nc2ccc(OCC)cc2)cc1`, the compound was called inactive in [1], in test [2], in test [3], in test [4], in [5] and in test [6].
Regarding `C[N+]1(C)CCC(OC(=O)C(O)(c2ccccc2)C2CCCC2)C1` (configuration not stated), the compound was classed as inactive in test [1], in test [2], in test [3], in test [4], in test [5] and in test [6]. Also, the result in [7] was inactive.
As to `CCC(=O)O[C@]1(C(=O)CCl)[C@@H](C)C[C@H]2[C@@H]3C[C@H](F)C4=CC(=O)C=C[C@]4(C)[C@@]3(F)[C@@H](O)C[C@@]21C`, the call in test [1], in test [2], in test [3], in test [4], in [5] and in test [6] was inactive. Further, the outcome in test [7] was inactive.
As to `CC(C)c1cc2c(cc1S(=O)(=O)O)[C@@]1(C)CCC[C@@](C)(C(=O)O)[C@@H]1CC2`, the result in test [1], in [2], in test [3], in test [4], in [5] and in test [7] was inactive.
In the case of `NCCCC[C@H](NC(=O)[C@@H]1CCCN1C(=O)[C@@H]1CSSC[C@H](N)C(=O)N[C@@H](Cc2ccccc2)C(=O)N[C@@H](Cc2ccccc2)C(=O)N[C@@H](CCC(N)=O)C(=O)N[C@@H](CC(N)=O)C(=O)N1)C(=O)NCC(N)=O`, the call in test [1], in test [2], in [3], in test [4], in [5] and in [6] was inactive. Moreover, in test [7], the result was inactive.
Regarding `C[C@]12C=CC(=O)N[C@@H]1CC[C@@H]1[C@@H]2CC[C@]2(C)[C@@H](C(=O)Nc3cc(C(F)(F)F)ccc3C(F)(F)F)CC[C@@H]12`, the outcome in [1], in test [2], in test [4], in test [5], in test [6] and in [7] was inactive. Also, the AC50 in test [3] is 7.37 µM (active).
With `CCOC(=O)NNc1ccc(N(CC)CC(C)O)nn1` (configuration not stated), the result in [1], in test [2], in [3], in [4], in test [5] and in test [6] was inactive. In addition, the outcome in test [7] was inactive.
On to `Cc1cc(-c2ccc(N=Nc3ccc4c(S(=O)(=O)O)cc(S(=O)(=O)O)c(N)c4c3O)c(C)c2)ccc1N=Nc1ccc2c(S(=O)(=O)O)cc(S(=O)(=O)O)c(N)c2c1O`, for which the outcome in test [1], in test [2], in test [3], in [4], in [5] and in test [6] was inactive. The result in test [7] was inactive.
On to `C=Cc1ccccc1`, for which the compound was called inactive in test [1], in test [2], in test [3], in test [4], in test [5] and in [6]. For the same compound, in test [7], the result was inactive.
As to `COc1ccc(CNCC(O)COc2ccc3[nH]c(=O)ccc3c2)cc1OC` (configuration not stated), the result in test [1], in [2], in test [3], in [4], in [5] and in test [6] was inactive. For the same compound, the result in test [7] was inactive.
Regarding `CN1[C@@H](CC(=O)c2ccccc2)CCC[C@H]1C[C@H](O)c1ccccc1`, the call in [1], in test [2], in test [3], in test [4], in test [5] and in [6] was inactive. In addition, the outcome in [7] was inactive.
Consider `CCCCCCCCCOC(=O)c1ccccc1C(=O)OCCCCCCCCC`, for which the compound was called inactive in test [1], in [2], in test [3], in [4], in test [5] and in [7].
In the case of `CCOC(=O)c1cnc2c(cnn2CC)c1NN=C(C)C`, the call in test [1], in test [2], in [3], in [4], in test [5] and in [6] was inactive. In test [7], the outcome was inactive.
In the case of `CC(C)Cc1ccc(CC(=O)O)cc1`, the call in [1], in test [2], in test [3], in test [4], in test [5] and in [7] was inactive.
`C[C@]12CCC(=O)C=C1[C@@H]1C[C@@H]1[C@H]1[C@@H]3[C@@H]4C[C@@H]4[C@@]4(CCC(=O)O4)[C@@]3(C)CC[C@@H]12`: the compound was called inactive in test [1], in test [3], in [4], in test [5], in [6] and in test [8]. The compound was called inactive in test [9] and in [10]. For the same compound, the half-maximal activity concentration (AC50) in test [2] was 43.4 µM (active).
Turning to `CCCCC(CC)COC(=O)C(C#N)=C(c1ccccc1)c1ccccc1` (configuration not stated), the outcome in test [1], in test [2], in test [3], in test [4], in [5] and in test [6] was inactive. For the same compound, in test [7], the result was inactive.
For `Clc1ccc2c(c1)CCc1cccnc1C2=C1CCNCC1`, the compound was classed as inactive in test [1], in [2], in test [3], in test [4], in test [5] and in [6]. In addition, in test [7], the outcome was inactive.
Regarding `c1ccc(CNCCNCc2ccccc2)cc1`, the outcome in [1], in test [2], in test [3], in test [4], in test [5] and in [6] was inactive. Moreover, the outcome in test [7] was inactive.
Turning to `CC(C)(C)NC[C@H](O)COc1ccccc1C1CCCC1`, the outcome in [1], in test [2], in test [3], in [4], in test [5] and in test [6] was inactive. Also, in test [7], the result was inactive.
For `CN1CCC(OC(=O)C(Oc2ccc(Cl)cc2)Oc2ccc(Cl)cc2)CC1`, the result in test [1], in test [2], in [3], in [4], in test [5] and in [7] was inactive.
`Nc1cccc(S(=O)(=O)O)c1`: the result in test [1], in test [2], in [3], in [4], in [5] and in test [6] was inactive. Besides, in test [7], the outcome was inactive.
Consider `O=C(O)c1ccc2cc(O)ccc2c1`, for which the compound was called inactive in test [1], in [2], in test [3], in [4], in test [5] and in test [7].
Take `CCCC[P+](C)(CCCC)CCCC`: the call in test [1], in [2], in [3], in test [4], in test [5] and in test [6] was inactive. In addition, the outcome in test [7] was inactive.
For `CCCCc1oc2ccc(NS(C)(=O)=O)cc2c1C(=O)c1ccc(OCCCN(CCCC)CCCC)cc1`, the AC50 in test [1] was 34.7 µM (active); in [3], 34.6 µM (active); in test [4], 23.7 µM (active); in test [7], 43.1 µM (active). The result in test [2], in test [5] and in test [6] was inactive.
For the compound `Cc1c(C(=O)O)cccc1[N+](=O)[O-]`, the compound was called inactive in test [1], in [2], in [3], in test [4], in test [5] and in test [6]. Also, the result in [7] was inactive.

The AC50 is the midpoint of the concentration-response curve, whichever way the signal moves.
